# Measured values: ChEMBL document CHEMBL1157539, “Thousands of chemical starting points for antimalarial lead identification” (Nature, 2010)
# Legend:
# Assay type in all cases: functional
# [1] = tested on: Plasmodium falciparum; assay: GSK_TCMDC: Inhibition of Plasmodium falciparum 3D7 in whole red blood cells, using parasite LDH activity as an index of growth. Test compounds present at 2uM
# [2] = tested on: Plasmodium falciparum; assay: GSK_TCMDC: Inhibition of Plasmodium falciparum Dd2 in whole red blood cells, using parasite LDH activity as an index of growth. Test compounds present at 2uM
# [3] = tested on: HepG2; assay: GSK_TCMDC: Percent inhibition of human HepG2 cell line. Test compounds present at 10uM.
Structure (SMILES),Inhibition [1] [%],Inhibition [2] [%],Inhibition [3] [%]
N#Cc1ccc(C(=O)Nc2cccc(-c3ccc(CN4CCCC4)cc3)c2)cc1.O=C(O)C(F)(F)F,99,0,13
Cc1cc(N/N=C/c2cccc([N+](=O)[O-])c2)c2cc(F)ccc2n1,100,99,3
Cl.c1ccc2c(Nc3ccc(Cc4ccc(Nc5c6ccccc6nc6ccccc56)cc4)cc3)c3ccccc3nc2c1,100,100,93
Cl.O=C(O)CNCC(O)c1ccccc1 (configuration not stated),96,0,7
O=C(NC1CCN(Cc2cccc(C(F)(F)F)c2)CC1)c1ccc(-c2cccc(C(F)(F)F)c2)s1.O=C(O)C(F)(F)F,94,54,36
Cc1ccccc1OCC(O)CN1CCC(C2CCN(CC(O)COc3ccccc3C)CC2)CC1 (configuration not stated),100,51,12
Cc1cc(NC(=O)c2ccco2)ccc1OC1CCN(Cc2ccc(F)cc2)CC1.O=C(O)C(F)(F)F,96,93,4
CCCc1ccc(N2C(N)=NC(N)=NC2(C)C)cc1.Cl,94,0,59
COc1ccc(CNCc2cccc(-c3cccc(-c4nc5cc(C(F)(F)F)ccc5[nH]4)c3)c2)cc1.O=C(O)C(F)(F)F,100,91,40
Nc1ncc(-c2cn[nH]c2)cc1-c1nc2cc(Cl)cnc2[nH]1,100,70,40
CCOC(=O)c1ccc(NC(=O)Nc2cccc(-c3ccc(-c4nc5cccc(C)c5[nH]4)s3)c2)cc1,100,99,44
Cc1nc2c(-n3cc(Cn4ccnc4)c4ccccc43)ncnc2n1-c1ccc(Cl)cc1Cl,89,29,16
O=C(/C=C/c1ccc(C(F)(F)F)cc1)NCCCCCN1CCN(C(=O)Nc2ccc(Cl)c(Cl)c2)CC1,95,0,37
Cc1csc(-c2nc(NCc3cccnc3)ncc2-c2ccsc2)n1,87,74,0
CC(C)(C)NC(=O)c1ccc(Oc2ccc(OC(F)(F)F)cc2)c(NC(=O)C(C)(C)C)c1,89,2,0
CNC(=O)c1cnc(Nc2ccc(N3CCN(C)CC3)cc2)nc1Nc1ccccc1OC.O=C(O)C(F)(F)F,100,84,8
O=C(CCCCCNC(=O)c1ccc(O)c(-c2ccc(Cl)c(Cl)c2)c1)NC1CCCc2ccccc21 (configuration not stated),97,13,0
N#Cc1ccc(N(CCOc2ccc(Cl)cc2)Cc2ccccc2C(F)(F)F)cc1C(F)(F)F,91,64,3
O=C(CSc1nc2ccccc2c(=O)n1C1CC1)Nc1cc(C(F)(F)F)ccc1Cl,97,96,5
N#Cc1ccc(CN2CCC(Oc3ccc(NC(=O)c4ccco4)cc3Cl)CC2)cc1.O=C(O)C(F)(F)F,95,96,7
COc1cc(C=NN=c2cc(C)[nH]c3ccccc23)cc(OC)c1OC,100,95,5
CN(C)CCCN1CCN(Cc2ccc(-c3ccc(-c4nc5ccccc5[nH]4)s3)cc2)CC1,100,100,19
COCCN1CCC(CN(C)CC(C)(C)c2nc(-c3ccc(Cl)c(O)c3)c(-c3ccncc3)[nH]2)CC1.Cl,94,10,0
COc1cc(C)nc2ccc(NC(=O)Nc3cccc4ccccc34)cc12,91,48,27
Cc1ccc(S(=O)(=O)NC(=N)NC(N)=O)cc1,94,2,26
CN1CCN(CC(=O)Nc2ccc(-c3ccc(-c4nc5ccccc5[nH]4)cc3)cc2)CC1,98,80,18
COc1c(C2CCN(CCCCNC(=O)c3cccc(-c4ccc(C(F)(F)F)cc4)c3)CC2)ccc2c1CCCC2,92,45,50
Cc1ccc(NC(=O)c2ccc(CN3CCCN(CC4CCCCC4)CC3)cc2)cc1.O=C(O)C(F)(F)F,93,42,41
O=C(Nc1cccc(CN2CCCN(Cc3ccsc3)CC2)c1)c1ccc(Cl)c(Cl)c1.O=C(O)C(F)(F)F,98,20,36
